What was measured:
Assay type in all cases: functional
[1] = tested on: Plasmodium falciparum; assay: GSK_TCMDC: Inhibition of Plasmodium falciparum 3D7 in whole red blood cells, using parasite LDH activity as an index of growth. Test compounds present at 2uM
[2] = tested on: Plasmodium falciparum; assay: GSK_TCMDC: Inhibition of Plasmodium falciparum Dd2 in whole red blood cells, using parasite LDH activity as an index of growth. Test compounds present at 2uM
[3] = tested on: HepG2; assay: GSK_TCMDC: Percent inhibition of human HepG2 cell line. Test compounds present at 10uM.

Structure (SMILES)	Inhibition [1]	Inhibition [2]	Inhibition [3]
CN1CCN(c2nc(NCCc3ccc(O)cc3)nc(NCc3ccccc3-c3ccc(C(F)(F)F)cc3)n2)CC1	90%	82%	35%
Cl.Nc1ccnc2ccc(NC(=O)CCCCCc3ccccc3)cc12	96%	30%	47%
Cc1cc(C(=O)OCC(N)=O)c(C)n1-c1ccc(F)cc1	97%	96%	0%
O=C(C=Cc1ccc(Cl)c(Cl)c1)NCCCCCN1CCCC(CCCNC(=O)c2cccs2)C1 (centres undefined)	89%	0%	24%
O=C(Nc1cccc(CN2CCN(C(=O)c3cccc(Cl)c3)CC2)c1)c1ccco1.O=C(O)C(F)(F)F	96%	94%	7%
N#Cc1ccc(OCCN(Cc2ccccc2C(F)(F)F)c2ccc(C#N)c(C(F)(F)F)c2)cc1	100%	84%	69%
CCCC(=O)NC(c1ccc(C(C)C)cc1)c1ccc2cccnc2c1O (centres undefined)	90%	37%	50%
Cc1cc(Nc2cc(Cl)cc(Cl)c2)nc(N)n1	94%	28%	0%
Clc1ccc(Cl)c2[nH]c(CNCCCNc3nc4ccccc4[nH]3)cc12	100%	39%	88%
O=C(Nc1ccc2c(c1)CCC2)c1ccc(N2CCN(c3ccncc3)CC2)cc1.O=C(O)C(F)(F)F	100%	75%	72%
CCCc1ccc(C2CCN(CCCCNC(=O)c3ccc(NC(=O)c4ccc(Cl)cc4)cc3)CC2)cc1	100%	100%	39%
CCCCc1cc(O)c2c(c1)OC(C)(C)C=C2C1=CCN(Cc2ccccc2)CC1	98%	3%	9%
Cc1cc2cc(NC(=O)Nc3ccnc4ccccc34)ccc2n1C.Cl	90%	33%	17%
Cl.O=C(NC1CCN(CC2(c3ccc(Cl)cc3)CCCCC2)CC1)c1cc[nH]n1	98%	96%	0%
Cc1ccccc1Nc1nc(NCc2ccccc2)nc2ccccc12	88%	35%	39%
COc1ccc(CNC2CCN(C)CC2)cc1-c1cccc(S(=O)(=O)NCc2ccccc2)c1.O=C(O)C(F)(F)F	100%	7%	43%
Cc1cc(O)c(CN(C)Cc2ccc(N(C)C)cc2)cc1C(C)C	100%	98%	3%
COc1ccc2nccc([C@@H](O)CN3CCC(NC(=O)C(c4ccccc4C)N4CCC(Cc5ccccc5)CC4)CC3)c2c1 (some centres undefined)	100%	97%	10%
CCCCN1C(=N)NC(c2ccccc2)(c2ccccc2)C1=O	87%	34%	19%
CN1CCN(CCc2ccc(N/C=C3\C(=O)Nc4ccc5ncccc5c43)cc2)CC1.Cl	100%	98%	51%
Cn1cc(-c2ccnc3[nH]c(-c4cccc(CNC5CCC(O)CC5)c4)cc23)cn1.O=C(O)C(F)(F)F (centres undefined)	95%	82%	48%

Structure (SMILES)	Inhibition [1]	Inhibition [2]	Inhibition [3]
COc1ccc(-c2ccc(NC(=O)c3ccc(Cl)cc3)cc2)cc1CN1CCNCC1.O=C(O)C(F)(F)F	99%	24%	14%
Cc1cc(N[C@@H](Cc2ccccc2)C(=O)NCc2cccs2)nc(NCC2CCCCC2)n1.O=C(O)C(F)(F)F	100%	92%	0%
O=C(C=Cc1ccc(Cl)c(Cl)c1)NCCCCCN1CCC(CCNS(=O)(=O)c2ccc(F)cc2)CC1	88%	0%	36%
CCC1(CC)CN(c2ccccc2)c2ccc(O)cc2S(=O)(=O)C1CC(C)C (centres undefined)	96%	89%	0%
COc1ccc2nccc([C@@H](O)CN3CCC(NCc4cc5cccnc5[nH]4)CC3)c2n1.O=C(O)C(=O)O	90%	0%	7%
COC(=O)c1ccc(NC(=O)Nc2ccc(Cn3ncc(N4CCCNCC4)c(Cl)c3=O)cc2)cc1.O=C(O)C(F)(F)F	83%	43%	0%
O=C(C=Cc1ccc(Cl)c(Cl)c1)NCCCCCN1CCCC(CCCNS(=O)(=O)c2cccc(C(F)(F)F)c2)C1 (centres undefined)	94%	33%	81%
O=C(Nc1ccsc1)Nc1cccc(-c2cccc(-c3nc4ccccc4[nH]3)c2)c1	100%	55%	61%
CCC(=O)c1cc(C(=O)NCCc2cccc(OC)c2)ccc1OC	83%	12%	0%
CNc1cc(-c2ccc3ccnc(N)c3c2)nc(N)n1.O=CO	100%	81%	23%
O=C(CCNc1ccnc(NCC2CCCCC2)n1)Nc1ccccc1.O=C(O)C(F)(F)F	95%	48%	55%
Cl.NC[C@H](CC1CCCCC1)NC(=O)c1ccc(-c2ccnc3[nH]ccc23)s1	98%	4%	39%
CN1C(=O)C(=NN=C(S)N2CCOCC2)c2ccccc21	95%	54%	57%
COc1ccccc1CCNc1nccc(N[C@@H](Cc2ccccc2)C(=O)NCc2cccs2)n1.O=C(O)C(F)(F)F	90%	79%	34%
CC[C@H](C)CNC(=O)c1cncc(-c2ccc(CNCCOc3ccccc3)cc2)c1.O=C(O)C(F)(F)F	90%	0%	7%
CN(C)c1ccc2c(c1)Sc1cc(N(C)C)ccc1N2C(=O)CCCC(=O)[O-].[Na+]	96%	81%	0%
N#Cc1cccc(C(O)CN(Cc2ccccc2)Cc2ccccc2)c1 (centres undefined)	100%	100%	12%
COc1ccc2nccc([C@@H](O)CN3CCC(NCC4COc5ccccc5O4)CC3)c2c1.O=C(O)C(=O)O (some centres undefined)	98%	94%	17%
COc1cc(Br)c(NC(=O)Nc2ccc(C(F)(F)F)c(O[C@@H]3CCN(C)C3)c2)cc1OC.Cl	97%	27%	10%
Cc1noc(C)c1-c1ccc2c(Nc3ccccc3N3CCOCC3)c(C(=O)NCc3ccccc3)cnc2c1.Cl	91%	6%	23%
CN1CCN(c2ccnc3ccc(NC(=O)Nc4cccc5ccccc45)cc23)CC1	100%	96%	0%

Structure (SMILES)	Inhibition [1]	Inhibition [2]	Inhibition [3]
COC(=O)c1ccc(N2CCN(CCCCNC(=O)c3ccc(NC(=O)c4ccc(Cl)cc4)cc3)CC2)c(OC)c1	82%	1%	11%
CC(C)C[C@H](NC(=O)c1ccc(F)cc1)C(=O)N[C@H](/C=N/NC(=O)c1ccccc1)CCc1ccccc1	92%	61%	1%
COc1ccc2nc(/N=C3\NC(c4ccccn4)(c4ccccn4)C(=O)N3C)[nH]c2c1	99%	98%	65%
N=C(N)NN=CC(=O)Nc1ccc(Br)cc1.O=S(=O)(O)O	100%	1%	5%
COc1ccc2ccccc2c1CCCCN1CCN(CC(c2ccc(F)cc2)N2CCN(C3CCCC3)CC2)CC1.O=C(O)C(F)(F)F (centres undefined)	88%	51%	88%
COc1ccc(Oc2ccc(Nc3ccnc4ccc(C(F)(F)F)cc34)cc2)cc1OC.Cl	90%	17%	0%
CCN(CC)CCCSc1ccc(-c2ccc(SCCCN(CC)CC)cc2)cc1	87%	30%	38%
Cc1ccc(NC(=O)c2ccc(CN3CCCN(CC4CCCCC4)CC3)cc2)cc1F.O=C(O)C(F)(F)F	92%	61%	51%
CCCCC1=CC2C(=O)C(C(=O)OC)=CN=C2C=C1OCc1ccccc1 (centres undefined)	99%	98%	7%
CC1CC(C)CN(CC(O)CNC(=O)Nc2ccc(Br)cc2)C1.O=C(O)C(F)(F)F (centres undefined)	94%	44%	13%
Cc1[nH]c(C)c([N+](=O)[O-])c(=O)c1-c1ccc(Oc2ccccc2)cc1	98%	97%	11%
CS(=O)(=O)CCNCc1cccc(-c2cc3nccc(Nc4ccc(Oc5ccccc5)cc4)c3cc2Cl)c1	100%	82%	2%
O=C(Nc1cc(F)cc(F)c1)NC1CCN(CCCCCNC(=O)C2CC2c2ccc(Cl)c(Cl)c2)CC1 (centres undefined)	100%	6%	49%
CC1CCC(NCc2ccc3c(CNC4CCC(C)CC4)c(O)ccc3c2O)CC1.Cl (centres undefined)	100%	99%	4%
CC(C)(C)NS(=O)(=O)c1cc(C(=O)N2CCC(CCN3CCC(O)(c4cccc(C(F)(F)F)c4)CC3)(c3cccc(F)c3)CC2)c(Cl)cc1F	88%	55%	15%
Cc1cccc(C)c1N1CCN(C2CCC(NC(=O)c3cc4ccccc4[nH]3)CC2)CC1 (centres undefined)	100%	64%	31%
Cc1ccccc1CNC(=O)Nc1cccc(-c2csc(NC(=N)N)n2)c1	99%	14%	2%
COc1cc(OC)c2c(c1Cl)O[C@]1(C2=O)C(=O)C(Cc2ccccc2)(Cc2ccccc2)C(=O)C[C@H]1C	90%	45%	0%
O=C(Nc1ccccc1)Nc1ccc(-n2ccc(C(F)(F)F)n2)cc1	95%	85%	15%
Cc1nc2nc(N)nc(N)c2c(C)c1Cc1ccc(C(N)=O)cc1.Cl	97%	0%	55%
CCCOc1cc(OCCC)cc(-c2cc(=O)c3ccccc3[nH]2)c1	99%	96%	33%

Reference: ChEMBL document CHEMBL1157539, “Thousands of chemical starting points for antimalarial lead identification” (Nature, 2010)
